Results taken from PubChem BioAssay.
Active and inactive are the calls of the source.

How the values were obtained:
[1] = tested on: PRMT1 (protein arginine N-methyltransferase 1); assay: small molecules binding arginine methyltransferase PRMT1 – biochemical, small-molecule microarray, 635 nm fluorescence, primary screen (AID 1088); conditions: higher = more signal;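 also: binding of Prmt1 protein to compounds spotted on small-molecule microarray slides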
[2] = growth effects on S. cerevisiae YJM789 – YJM789 clinical isolate, OD600, 24 h, basal, primary screen (AID 1089); conditions: higher = more signal, called active from +8 up or from −8 down;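 also: growth of clinical yeast isolate S. cerevisiae YJM 789 seeded 1000 cells per well; test concentration not given here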
[3] = S. pombe growth modifiers, basal conditions – strain 972, OD600, 24 h, no modulator, primary screen (AID 1090);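 also: basal condition with compound alone and no growth modifier present; test concentration not given here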; conditions: S. pombe 972 growth, higher = more signal, called active from +8 up or from −8 down
[4] = budding yeast growth modifiers under rapamycin – strain BY4716, OD600, 96 h, primary screen (AID 1091); also: test concentration not given here; conditions: S. cerevisiae BY4716 + rapamycin, higher = more signal, called active from +8 up or from −8 down
[5] = target: Torsin-1A-interacting protein 2 (Homo sapiens) (UniProt Q8NFQ8); assay: small molecules binding lysate-expressed LULL1 – cell lysate, human LULL1 lysate, 635/667 nm fluorescence, primary screen (AID 1092); conditions: small-molecule microarray, hLULL1 lysate binding, 635 nm fluorescence; higher = more signal;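 also: probe is lysate of COS7 cells overexpressing human LULL1; score merges per-feature 667 nm fluorescence with signal-to-noise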
Sequence of Torsin-1A-interacting protein 2 (Homo sapiens) (Q8NFQ8 whole entry, looked up): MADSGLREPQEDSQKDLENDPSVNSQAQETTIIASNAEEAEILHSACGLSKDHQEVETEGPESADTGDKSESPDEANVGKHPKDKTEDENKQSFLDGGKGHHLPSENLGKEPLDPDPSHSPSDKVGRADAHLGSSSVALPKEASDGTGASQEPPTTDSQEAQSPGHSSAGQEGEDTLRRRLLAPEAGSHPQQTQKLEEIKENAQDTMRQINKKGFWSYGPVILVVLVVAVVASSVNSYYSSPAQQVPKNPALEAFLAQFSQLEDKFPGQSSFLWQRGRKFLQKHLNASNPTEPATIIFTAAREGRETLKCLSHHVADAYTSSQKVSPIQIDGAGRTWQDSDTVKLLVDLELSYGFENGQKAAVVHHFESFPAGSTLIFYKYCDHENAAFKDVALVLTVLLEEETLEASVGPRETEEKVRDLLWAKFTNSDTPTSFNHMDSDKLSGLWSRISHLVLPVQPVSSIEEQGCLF

[6] = optical density change of DRC41 E. coli – strain DRC41, OD650, 24 h, E. coli filamentation project, primary screen (AID 1093);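 also: MC1000 strain lacking acrAB efflux and sulA so SOS filamentation is blocked; test concentration not given here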; conditions: E. coli DRC41 growth, higher = more signal, called active from +8 up or from −8 down
[7] = probe aLefty2 binding to arrayed compounds – biochemical, biotinylated probe, 635/667 nm fluorescence, primary screen (AID 1094); conditions: small-molecule microarray, higher = more signal;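 also: score merges spot fluorescence near 667 nm with spot signal-to-noise ratio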
[8] = tested on: Noggin (protein binding on small-molecule microarray); assay: small molecules binding Noggin protein – biochemical, 635/667 nm fluorescence, primary screen (AID 1095); conditions: 635 nm fluorescence, higher = more signal;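 also: score merges 667 nm feature fluorescence with signal to noise over triplicate slides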
[9] = target: Neurogenic locus notch homolog protein 3 (Homo sapiens) (UniProt Q9UM47); assay: small molecules binding NOTCH3 protein – biochemical, 635/667 nm fluorescence, primary screen (AID 1096); conditions: small-molecule microarray, 635 nm fluorescence, higher = more signal
Sequence of Neurogenic locus notch homolog protein 3 (Homo sapiens) (Q9UM47 whole entry, looked up): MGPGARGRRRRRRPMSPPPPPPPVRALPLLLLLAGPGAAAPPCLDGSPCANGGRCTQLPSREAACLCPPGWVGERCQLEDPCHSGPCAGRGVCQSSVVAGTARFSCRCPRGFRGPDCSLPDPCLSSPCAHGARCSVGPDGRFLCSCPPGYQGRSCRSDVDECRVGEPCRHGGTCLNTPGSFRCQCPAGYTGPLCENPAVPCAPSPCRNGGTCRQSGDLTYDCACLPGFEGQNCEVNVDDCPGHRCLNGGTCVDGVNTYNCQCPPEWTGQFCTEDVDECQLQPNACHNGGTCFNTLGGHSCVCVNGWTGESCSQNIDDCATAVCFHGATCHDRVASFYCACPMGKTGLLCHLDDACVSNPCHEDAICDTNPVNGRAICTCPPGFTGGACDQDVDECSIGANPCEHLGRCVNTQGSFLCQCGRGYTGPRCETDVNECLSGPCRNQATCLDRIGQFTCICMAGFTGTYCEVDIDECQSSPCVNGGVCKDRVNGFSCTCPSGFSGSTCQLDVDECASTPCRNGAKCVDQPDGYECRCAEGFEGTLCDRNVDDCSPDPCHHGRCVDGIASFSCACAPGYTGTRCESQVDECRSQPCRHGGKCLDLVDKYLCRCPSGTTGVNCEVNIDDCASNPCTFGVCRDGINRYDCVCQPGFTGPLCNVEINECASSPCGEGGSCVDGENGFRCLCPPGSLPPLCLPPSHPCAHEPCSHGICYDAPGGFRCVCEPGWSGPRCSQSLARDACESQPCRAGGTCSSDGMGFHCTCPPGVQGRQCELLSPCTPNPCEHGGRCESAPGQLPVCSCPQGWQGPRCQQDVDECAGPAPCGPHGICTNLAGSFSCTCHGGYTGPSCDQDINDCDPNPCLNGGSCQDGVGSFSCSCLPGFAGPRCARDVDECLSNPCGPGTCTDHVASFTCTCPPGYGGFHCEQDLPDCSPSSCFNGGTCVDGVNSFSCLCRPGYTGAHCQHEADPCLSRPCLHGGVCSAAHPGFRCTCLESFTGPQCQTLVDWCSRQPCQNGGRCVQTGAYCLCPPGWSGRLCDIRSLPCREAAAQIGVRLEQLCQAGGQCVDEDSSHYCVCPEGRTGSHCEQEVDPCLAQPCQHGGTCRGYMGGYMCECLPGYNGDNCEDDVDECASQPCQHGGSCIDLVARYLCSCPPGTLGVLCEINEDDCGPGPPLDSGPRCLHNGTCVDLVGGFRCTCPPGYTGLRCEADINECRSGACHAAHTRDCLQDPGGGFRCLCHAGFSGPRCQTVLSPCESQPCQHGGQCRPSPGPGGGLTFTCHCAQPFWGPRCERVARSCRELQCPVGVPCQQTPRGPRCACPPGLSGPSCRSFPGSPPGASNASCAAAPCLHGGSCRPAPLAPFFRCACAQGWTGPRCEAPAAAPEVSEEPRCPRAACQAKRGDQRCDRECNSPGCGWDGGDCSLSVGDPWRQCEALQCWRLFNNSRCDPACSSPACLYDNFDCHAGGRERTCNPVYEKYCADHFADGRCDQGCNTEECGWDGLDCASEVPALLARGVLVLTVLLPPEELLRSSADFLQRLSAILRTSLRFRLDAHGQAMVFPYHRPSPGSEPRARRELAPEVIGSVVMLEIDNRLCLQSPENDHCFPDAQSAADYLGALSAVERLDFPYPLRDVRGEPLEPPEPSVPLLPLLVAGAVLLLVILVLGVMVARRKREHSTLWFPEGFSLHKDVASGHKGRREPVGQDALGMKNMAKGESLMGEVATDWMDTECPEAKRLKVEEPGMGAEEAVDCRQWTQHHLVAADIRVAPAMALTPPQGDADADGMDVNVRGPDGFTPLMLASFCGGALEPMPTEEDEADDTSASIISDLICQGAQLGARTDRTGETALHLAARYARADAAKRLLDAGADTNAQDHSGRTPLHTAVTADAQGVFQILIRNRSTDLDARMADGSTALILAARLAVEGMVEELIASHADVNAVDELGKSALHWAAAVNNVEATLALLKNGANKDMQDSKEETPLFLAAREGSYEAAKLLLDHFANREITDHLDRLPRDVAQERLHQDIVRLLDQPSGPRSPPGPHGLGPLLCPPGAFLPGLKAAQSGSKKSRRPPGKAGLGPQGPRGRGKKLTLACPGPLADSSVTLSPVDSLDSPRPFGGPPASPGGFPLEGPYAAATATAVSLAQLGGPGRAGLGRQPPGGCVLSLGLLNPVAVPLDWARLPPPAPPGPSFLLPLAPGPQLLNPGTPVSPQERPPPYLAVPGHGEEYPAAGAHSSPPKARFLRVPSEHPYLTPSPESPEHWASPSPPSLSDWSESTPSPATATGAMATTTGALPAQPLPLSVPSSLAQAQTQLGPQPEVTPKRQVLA

[10] = probe aEGFR binding to arrayed compounds – biochemical, biotinylated probe, 635/667 nm fluorescence, primary screen (AID 1097); conditions: small-molecule microarray, higher = more signal;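 also: probe is a biotinylated anti-EGFR antibody binding compounds printed on slides; score combines fluorescence near 667 nm and signal to noise of each spot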

Row | Compound | composite z-score [1] | z-score [2] | z-score [3] | z-score [4] | composite z-score [5] | z-score [6] | composite z-score [7] | composite z-score [8] | composite z-score [9] | composite z-score [10]
1 | O=C1[C@H]2[C@H]3[C@H](O)[C@H](O)CC(=NO[C@@H]4O[C@H](CO)[C@@H](O)[C@H](O)[C@H]4O)[C@H]3CC[C@H]2C(=O)N1Cc1ccc2c(c1)OCO2 | 0.661 | 0.827 (inactive) | 0.918 (inactive) | -0.297 (inactive) | 2.14 | 0.529 (inactive) | 0.0835 | -0.246 | -0.133 | -0.17
2 | COCCCNC(=O)[C@]1(Cc2ccccc2)N=C(c2ccc(OCCCO)cc2)O[C@@H]1c1ccccc1 | 1.44 | -1 (inactive) | -1.32 (inactive) | -1.41 (inactive) | 3.61 | -0.806 (inactive) | 0.0814 | 0.468 | 0.129 | -0.0594
3 | Cc1cc2c(nc1C)CCCN2CC(C)ON=C1[C@H]2CCn3c(=O)n(-c4ccccc4)c(=O)n3[C@H]2[C@H](O)[C@@H]2O[C@H]12 (stereo not given in full) | 1.51 | -0.706 (inactive) | -0.829 (inactive) | -0.115 (inactive) | 1.42 | -0.414 (inactive) | -0.138 | 0.725 | 1.01 | -0.0141
4 | COCCOC(=O)N1C(=O)[C@@]2(c3cc(C#Cc4ccc(OC)cc4)ccc31)[C@H](c1ccc(O)cc1)N1[C@H](c3ccccc3)[C@H](c3ccccc3)OC(=O)[C@H]1[C@@H]2C(N)=O | 1.55 | 0.0655 (inactive) | -0.118 (inactive) | -0.0092 (inactive) | 2.93 | 0.04 (inactive) | -0.145 | 0.977 | 1.1 | 0.0026
